The list is not random: actives were taken first. Their share in the collection is about 6.2%.
HT1080NT lethal: kills 2HG-producing HT-1080-NT fibrosarcoma cells; HT-1080-NT fibrosarcoma viability, CellTiter-Glo ATP luminescence, 48 h; Potency, µM (top dose mostly 46.1 µM), inactives show at the highest dose activity, negative = less viability, actives largely listed as cytotoxic; actives 1.6% (n = 360,000); AID 686970;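 also: NT is the 2HG producing partner of a matched IDH1 knockdown line; 0% = DMSO-treated cells and -100% = media-only wells without cells; nearly all actives have a fitted effect of over 55% in size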
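Toxicity toward the 2HG-producing NT line was scored as %Activity, normalised to DMSO and no-cell wells, from CellTiter-Glo luminescence after 48 hours' treatment.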
HT1080 IDH1KD tx: kills HT-1080 cells with IDH1 knockdown. HT-1080 IDH1 knockdown viability, ATP luminescence, 48 h. Potency, µM (doses to about 46.1 µM), for the others: top-dose activity, negative = toxicity, usual class: cytotoxic. AID 686971. actives 2% (n = 360,000);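 also: 0% = DMSO wells and -100% = cell-free medium wells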
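In this qHTS, HT-1080 cells depleted of IDH1 are exposed for 48 h at 37 °C to compound titrations. Toxicity is scored from CellTiter-Glo luminescence, with DMSO as full viability and medium alone as none.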
KB-3-1 tox: KB-3-1 parental cell cytotoxicity. KB-3-1 viability, CellTiter-Glo ATP luminescence, 72 h. Potency, µM (doses to about 46.1 µM), usual class: cytotoxic. actives 1.4% (n = 400,000); also: % is scaled to controls: 0 for no effect and ±100 for the full control effect; nearly all actives have a fitted effect of over 60% in size
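Screening of KB-3-1 cells (DMEM, 10% FBS, phenol-red free) ran from lowest to highest compound concentration; after 72 h at 37 °C viability was read luminescently and curves fitted.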
ATXN viability: viability counter-screen for ATXN expression inhibitors; actives 0.49% (n = 400,000); S2 cells (HEK-293 line with an ATXN2-luciferase reporter) viability, CellTiter-Fluor protease fluorescence, 24 h; Potency, µM (doses to about 56.7 µM), actives largely listed as cytotoxic; also: nearly all actives have a fitted effect of over 40% in size
ATXN2 expr inh: ATXN2 expression inhibition; HEK-293 ATXN2-luciferase reporter, luminescence, 24 h; Potency, µM (top dose mostly 57 µM), inactives show at the highest dose activity change, negative = inhibition, actives largely listed as inhibitors; actives 0.72% (n = 360,000); also: % is scaled to controls: 0 for no effect and ±100 for the full control effect; nearly all actives have a fitted effect of over 55% in size
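ATXN2-luciferase reporter cells (luciferase flanked by upstream and downstream ATXN2 gene portions) were treated 24 h at 37 °C with compounds at up to 57 uM. SteadyGlo luminescence gave expression; GF-AFC fluorescence gave viability.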
KB-V1 MDR tox: kills drug-selected multidrug resistant KB-V1 cells; KB-V1 MDR cells viability, CellTiter-Glo, 72 h; actives 3.4% (n = 400,000); Potency, µM (top dose mostly 46.1 µM), usual class: cytotoxic; also: % is scaled to controls: 0 for no effect and ±100 for the full control effect; nearly all actives have a fitted effect of over 60% in size
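Cytotoxicity toward P-gp-expressing KB-V1 cells was determined as loss of CellTiter-Glo luminescence after 72 h at 37 degrees C. Compounds were tested in quantitative HTS format across a concentration range, with curves fitted to normalized data.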
* hit, by the source's call; i = inactive; ? = inconclusive; . = not tested or not shown; ! = not confirmed by another sample; [ ] = remark or other dose. Calls follow the shape of the dose curve; as a rule, active = well fitted curve in the direction sought with a large enough effect; inconclusive = small, poorly fitted or top-dose-only effect, or another doubt; inactive = no such curve, though single readings can be large; an effect the other way counts as inactive or inconclusive. Potency is read from the fitted curve at half-maximal effect.

SMILES | HT1080NT lethal | HT1080 IDH1KD tx | KB-3-1 tox | ATXN viability | ATXN2 expr inh | KB-V1 MDR tox
CCOC(=O)c1cccc(NC(=O)CN2CCN(c3ccc(OC)cc3)CC2)c1 | 2% | 9% | i | i | 1% | 21µM*
Clc1cccc(C2=NC(c3cccs3)=Nc3ccc(Br)cc3N2)c1 | . | . | i | ? | 9% | i
Cc1c(NC(=O)COC(=O)/C=C/c2ccc(Cl)cc2)c(=O)n(-c2ccccc2)n1C | 6% | 9% | i | i | -11% | i
COc1ccccc1CNc1nc2cc(-c3ccc(OC)c(OC)c3)sc2c(=O)n1C | -24% | -11% | ? | i | 0% | 9.2µM*
Cn1c(SCC(=O)NCC2CCCO2)nnc1-c1ccco1 (configuration not stated) | 6% | 1% | i | i | . | i
O=C(Nc1ccc(Cl)cn1)c1ccc(-c2cc(Cl)ccc2Cl)o1 | -6% | 12% | i | ? | -11% | ?
Cc1cccc(C(=O)Nc2ccccc2SCC(=O)Nc2ccc(C)c(Cl)c2)c1 | -20% | ? | 12µM* | ? | ? | ?
COc1ccc(N=Nc2c(C)[nH]c3ccccc23)cc1 | ? | 18µM* | i | i | -25% | i
CCN1CCCC1CNC(=O)c1ccc(Sc2ccc(F)cc2)c([N+](=O)[O-])c1 (configuration not stated) | ? | ? | ? | i | -12% | ?
O=C(CSCc1ccccc1Cl)N1CCN(c2ccccn2)CC1 | -5% | -2% | i | i | 48% | ?
O=C(NCc1ccccc1F)C1CCCN1C(=O)NC1CCCCC1 (configuration not stated) | 0% | 0% | i | ? | 3% | 21µM*
CC1CCc2cc(F)ccc2N1C(=O)CSc1nnc2c(n1)[nH]c1ccccc12 (configuration not stated) | -1% | ? | i | i | -10% | 16µM*
COc1ccc(/C=N/Nc2nncn2N)cc1Br | 16µM* | ? | i | i | -19% | i
COc1ccc(C(=O)Nc2nccs2)cc1 | 15% | -1% | i | i | 20% | i
CC(c1nc2ccccc2n1Cc1ccccc1)n1c(-c2cnccn2)nc2ccccc21 (configuration not stated) | ? | ? | i | . | . | ?
CS(=O)(=O)N(Cc1ccc(Cl)cc1)c1ccc(C(=O)Nc2cccnc2)cc1 | -10% | ? | ? | i | 4% | 21µM*
CC(=O)Nc1nc2ccccc2n1Cc1ccccc1Cl | 18µM* | ? | ? | ? | -25% | ?
COc1cc(C2Nc3ccccc3C(=O)N2Cc2ccco2)ccc1O (configuration not stated) | . | . | i | . | . | i
COc1cc2c(cc1OC)CN(S(=O)(=O)c1ccc3c(c1)OCCO3)CC2 | 0% | -5% | ? | i | 1% | 5.2µM*
COc1cccc(N2CCN(c3nc(-c4ccccc4C)cc(=O)[nH]3)CC2)c1 | ? | ? | ? | i | 0.71µM* | ?
CC(C)C(OC(=O)CN1C(=O)COc2ccccc21)C(=O)NC1CCCCC1 (configuration not stated) | 23% | 7% | i | . | -15% | ?
CC(=O)c1ccc(OCC(O)Cn2nnc3ccccc32)cc1 (configuration not stated) | -26% | 7%[9.24 µM] | i | i | 38% | i
O=C(Nc1ccccc1F)NC1CCN(Cc2nnnn2Cc2ccc(F)cc2)CC1 | 4% | 4% | i | i | -12% | 15µM*
O=C1OC(c2ccccc2)C2(CCCC2)C(=O)C12CCCC2 (configuration not stated) | 5% | -4% | i | i | -17% | i
CCOc1cccc2sc(N(CCCN(C)C)C(=O)c3ccc(S(=O)(=O)N(CC)Cc4ccccc4)cc3)nc12 | ? | 23µM* | ? | ? | ? | 10µM*
SMILES | HT1080NT lethal | HT1080 IDH1KD tx | KB-3-1 tox | ATXN viability | ATXN2 expr inh | KB-V1 MDR tox
Cc1noc(C)c1COc1ccccc1C(=O)N1CCN(c2cccc(Cl)c2)CC1 | 23µM* | 23µM* | ? | i | . | ?
CC1=C(C(N)=O)C(c2ccc(C(C)C)cc2)n2nc(SCc3ccccc3)nc2N1 (configuration not stated) | . | . | i | ? | -3% | ?
CCCCn1c(=N)n(CC(O)COc2ccccc2)c2ccccc21 (configuration not stated) | ? | ? | ? | i | -18% | 21µM*
CCN(CC)C(=S)SSC(=S)N(CC)CC | ? | 0.0052µM*! | i | 71µM*! | ? | i
CNC[C@H](O)[C@@H](O)[C@H](O)[C@H](O)CO | . | . | . | i | 11% | .
CCOC(=O)c1cc2c(=O)n3ccccc3nc2n(CCOC)c1=NC(=O)c1cc2ccccc2o1 | . | . | ? | i | 13% | ?
Cc1ccc(Cn2c(C)c(CNCc3ccccc3F)c(C(=O)O)c2C)cc1 | . | . | i | i | -3% | ?
COc1ccc(C=CC(=O)c2ccc(OC)c(OC)c2)cc1O | -11% | 21µM* | ? | ? | . | ?
CN1CCN(Cc2nc3ccccc3c(=O)n2Cc2nc(-c3ccc([N+](=O)[O-])cc3)cs2)CC1 | 21µM* | 21µM* | ? | ? | ? | ?
O=C(Nc1ccc(F)cc1F)c1cc(S(=O)(=O)N2CCCCC2)c[nH]1 | . | . | 18µM* | ? | -27% | ?
O=C1C=C(CCc2ccccc2)CCC1 | -2% | 5% | i | i | . | i
CC(C)(C)c1cc(CCC(=O)NCCc2ccccn2)cc(C(C)(C)C)c1O | -1% | -11% | i | i | -1% | ?
CN(C)c1cc(-c2ccccc2)nc(N)n1 | -16% | -27% | 21µM* | i | 7% | ?
CC1Oc2ccccc2N(CC(=O)Nc2ccc3c(c2)OCO3)C1=O (configuration not stated) | 12% | -7% | i | i | 19% | 21µM*
O=C(OCC12CC3CC(CC(C3)C1)C2)c1ccc(NCc2cc(O)ccc2O)cc1 | ? | 21µM* | ? | 13µM* | 10µM* | i
